Where “and” joins values, the source holds several entries; their conditions need not be identical. Equal entries are not always repeated. Results filed as inconclusive are left out. Some structures have more than one record in an assay (separate samples or runs), and their calls can disagree. Calls of active or inactive are those of the source. The calls were made as follows, unless noted: active = hit-call score of the fitted dose curve at least 0.9, where 1 is the maximum; inactive = score below 0.9.
Assays:
[1] = target: Ratio of Nucleoli Translocation and Cytoplasm, AR (gene 367) (UniProt P10275); assay: UPITT_HCI_U2OS_AR_TIF2_Nucleoli_Cytoplasm_Ratio_Agonist: University of Pittsburgh U2OS Androgen Receptor-Transcriptional Intermediary Factor 2 (AR-TIF2) Agonism High Content Imaging Assay for Ratio of Nucleoli Translocation and Cytoplasm (AID 2284000; active = hit-call score of the fitted dose curve at least 0.9, where 1 is the maximum;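 also: hits raise the red nucleolar to cytoplasm ratio above vehicle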)
Ratio of Nucleoli Translocation and Cytoplasm, AR (gene 367), sequence (P10275 whole entry, looked up): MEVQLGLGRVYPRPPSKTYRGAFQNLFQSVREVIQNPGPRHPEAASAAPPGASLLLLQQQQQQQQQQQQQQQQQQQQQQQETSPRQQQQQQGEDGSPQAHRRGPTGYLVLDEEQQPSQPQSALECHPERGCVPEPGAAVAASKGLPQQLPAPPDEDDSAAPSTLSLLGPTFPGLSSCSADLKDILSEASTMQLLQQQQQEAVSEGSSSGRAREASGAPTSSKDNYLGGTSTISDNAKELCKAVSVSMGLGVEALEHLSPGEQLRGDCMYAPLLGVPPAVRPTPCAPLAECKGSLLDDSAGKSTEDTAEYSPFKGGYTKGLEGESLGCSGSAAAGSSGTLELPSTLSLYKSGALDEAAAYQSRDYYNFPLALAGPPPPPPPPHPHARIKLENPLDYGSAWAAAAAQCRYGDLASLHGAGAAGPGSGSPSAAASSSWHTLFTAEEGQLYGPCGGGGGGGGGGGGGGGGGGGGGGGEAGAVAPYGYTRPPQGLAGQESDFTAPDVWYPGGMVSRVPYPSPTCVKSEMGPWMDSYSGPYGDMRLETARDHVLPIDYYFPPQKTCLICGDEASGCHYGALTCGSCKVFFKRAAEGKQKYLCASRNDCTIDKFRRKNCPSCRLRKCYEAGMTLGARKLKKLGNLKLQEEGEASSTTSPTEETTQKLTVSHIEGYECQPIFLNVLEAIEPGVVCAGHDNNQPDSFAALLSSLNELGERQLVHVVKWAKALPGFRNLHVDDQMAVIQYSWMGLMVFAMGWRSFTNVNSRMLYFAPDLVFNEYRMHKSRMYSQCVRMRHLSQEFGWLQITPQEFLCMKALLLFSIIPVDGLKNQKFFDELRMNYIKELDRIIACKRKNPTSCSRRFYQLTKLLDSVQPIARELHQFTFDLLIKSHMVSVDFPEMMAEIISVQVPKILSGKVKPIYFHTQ
Procedure, shortened: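 Compounds tested at 20 uM final in primary screen (0.2% DMSO) and 0.195-50 uM final in dose-response (0.5% DMSO). Imaging of human U2OS cells bearing RFP-AR and GFP-TIF2; endpoint is nucleoli/cytoplasm red signal ratio, positive direction relative to DMSO.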

[2] = CCTE_Harrill_HTTr_Viability_MCF7: CCTE's 6-hour Cell Viability Assessment for the High-Throughput Transcriptomics (HTTr) Platform, in MCF-7 cells cultured in DMEM + 10% fetal bovine serum, Harrill Lab (AID 2284010)
Procedure, shortened: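 Eight-point concentration series, six-hour exposure. Propidium iodide exclusion imaged to assess membrane integrity as a cytotoxicity readout; bidirectional fitting was done with DMSO as negative control and activity baseline.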

[3] = CCTE_Shafer_MEA_acute_spike_number: CCTE's Neural Acute Assay for Total Number of Spikes, Shafer Lab (AID 2284008);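 as to AC50: curve fitted for decrease in spike count so AC50 reflects inhibitors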
Procedure, shortened: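 Primary rat cortical neurons on 16-electrode MEA wells; on DIV 13 or 15, 40-min baseline then 40-min recording with compound (0.03-40 uM) at 37 C. Spikes detected at 8x rms noise; percent change versus baseline, DMSO as negative control.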

[4] = CCTE_Shafer_MEA_acute_firing_rate_mean: CCTE's Neural Acute Assay for Mean Firing Rate, Shafer Lab (AID 2284009);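 also: analyzed for loss of signal so actives lower firing rate relative to DMSO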
Procedure, shortened: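 Primary rat cortical neurons on 16-electrode MEA wells were exposed on DIV 13 or 15 to compound (0.03-40 uM). Spike counts per recording time, averaged over electrodes, were compared between 40-min baseline and 40-min post-exposure recordings as percent change.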

[5] = CCTE_Shafer_MEA_acute_burst_number: CCTE's Neural Acute Assay for Single-Electrode Bursts, Shafer Lab (AID 2284013)
Procedure, shortened: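 Primary rat cortical neurons on 16-electrode MEA wells, DIV 13 or 15, exposed to compound (0.03-40 uM; ≥3 wells); 40-min recordings at 37 C before and after treatment. Burst count expressed as percent change from baseline, DMSO as negative control.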

[6] = CCTE_Shafer_MEA_acute_burst_duration_mean: CCTE's Neural Acute Assay for Mean Burst Duration, Shafer Lab (AID 2284014);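 also: hits are decreases in mean burst duration relative to DMSO controls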
Procedure, shortened: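 Mean burst duration was compared between a 40 min baseline and a 40 min recording in the presence of compound (0.03-40 uM, 37 C), giving percent change per well. Cultures were rat cortical neurons at DIV 13 or 15; wells needed ≥10 active electrodes.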

[7] = CCTE_Shafer_MEA_acute_per_burst_spike_number_mean: CCTE's Neural Acute Assay for Average Number of Spikes Per Burst, Shafer Lab (AID 2284015);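 also: hits are decreases in mean spikes per burst versus baseline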
Procedure, shortened: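 Primary rat cortical neurons on 48-well MEA plates, treated on DIV 13 or 15 at 0.03-40 uM. Spontaneous activity recorded 40 min before and 40 min after compound at 37 C; percent change in mean spikes per single-electrode burst per well, fitted in the loss direction versus DMSO.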

[8] = CCTE_Shafer_MEA_acute_interburst_interval_mean: CCTE's Neural Acute Assay for Mean Interburst Interval, Shafer Lab (AID 2284016);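 also: percent change of mean interburst interval versus each well's own pre-dose baseline; curves fitted for decrease in interburst interval relative to DMSO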
Procedure, shortened: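 Primary rat cortical neurons on 16-electrode MEA wells were recorded 40 min at baseline on DIV 13 or 15, then 40 min after compound (0.03-40 uM), at 37 C. Value is percent change in mean interburst interval per well, DMSO as negative control.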

[9] = CCTE_Shafer_MEA_acute_burst_percentage_mean: CCTE's Neural Acute Assay for Percentage of Spikes in a Burst, Shafer Lab (AID 2284017);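 as to AC50: curve fitted for loss of signal so potency reflects decreased burst percentage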
Procedure, shortened: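 Primary rat cortical neurons on 16-electrode MEA wells; 40 min baseline recorded at DIV 13 or 15, then 40 min after compound (0.03-40 uM) at 37 C. Well-mean fraction of spikes in single-electrode bursts; percent change from baseline, DMSO as negative control.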

[10] = CCTE_Shafer_MEA_acute_burst_percentage_std: CCTE's Neural Acute Assay for Standard Deviation of Burst Percentage, Shafer Lab (AID 2284018);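 also: fitted in the negative direction so actives lower burst percentage SD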
Procedure, shortened: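 Value is percent change from baseline in the across-electrode SD of spikes-in-bursts percentage, wells with >/= 10 active electrodes. Acute 40-min exposure to 0.03-40 uM on DIV 13 or 15 rat cortical cultures, recorded at 37 C after 40-min baseline.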

[11] = CCTE_Shafer_MEA_acute_per_network_burst_spike_number_mean: CCTE's Neural Acute Assay for Average Number of Spikes in a Network Burst, Shafer Lab (AID 2284019);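 as to AC50: curve fitted for loss of signal so actives reduce spikes per network burst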
Procedure, shortened: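 Percent change from baseline in mean spikes per network burst, spikes detected at 8x rms noise. Each compound at 0.03-40 uM in at least three wells of rat cortical cultures, recorded 40 min before and 40 min during exposure.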

[12] = CCTE_Shafer_MEA_acute_per_network_burst_spike_number_std: CCTE's Neural Acute Assay for Standard Deviation of Number of Spikes in a Network Burst, Shafer Lab (AID 2284020);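 also: fitted for decrease in spike-number SD versus DMSO so actives lower it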
Procedure, shortened: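 Endpoint: percent change from 40 min baseline in standard deviation of spikes per network burst, after 40 min compound exposure (0.03-40 uM, 37 C). Cortical rat neurons on MEA at DIV 13 or 15; spikes detected at 8x rms noise, 300-5000 Hz band-pass.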

[13] = CCTE_Shafer_MEA_acute_per_network_burst_electrodes_number_mean: CCTE's Neural Acute Assay for Mean Number of Electrodes in a Network Burst, Shafer Lab (AID 2284021);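 also: curves fitted for decreases only so hits reduce electrodes per burst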
Procedure, shortened: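 Rat primary cortical neurons on 16-electrode MEA wells were recorded 40 min at baseline on DIV 13 or 15, then 40 min after compound (0.03-40 uM), at 37 C. Value is percent change per well, fitted in loss direction versus DMSO.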

[14] = CCTE_Shafer_MEA_acute_cross_correlation_area: CCTE's Neural Acute Assay for Area of Cross Correlation, Shafer Lab (AID 2284024);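 also: area under pooled inter-electrode spike cross-correlation near zero lag as percent change from own baseline; curves fitted for loss of cross-correlation area so actives lower synchrony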
Procedure, shortened: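 Primary rat cortical neurons on 48-well MEA plates (16 electrodes/well) were recorded 40 min at baseline on DIV 13 or 15, then 40 min with compound (0.03-40 uM) at 37 C; cross-correlation area expressed as percent change from baseline.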

[15] = CCTE_Harrill_HTTr_CellCount_MCF7: CCTE's Cell Proliferation Assessment for the High-Throughput Transcriptomics (HTTr) Platform, Harrill Lab (AID 2284012; active = hit-call score of the fitted dose curve at least 0.9, where 1 is the maximum;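 also: count of Hoechst-stained nuclei per well by high-content imaging in MCF-7 cells; cells exposed to compound for six hours; intended direction is loss of nuclei count meaning fewer cells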)
Procedure, shortened: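 For this full-screen endpoint, MCF-7 cultures received eight compound dilutions for six hours. Well nuclei counts from Hoechst imaging were analyzed relative to DMSO.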

[16] = CCTE_Simmons_MITO_basal_resp_rate: CCTE's HepG2 Seahorse XF Respirometric Screening Assay at Basal Respiratory State, Simmons Lab (AID 2284001); conditions: actives raise or lower the signal
Procedure, shortened: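 Basal-phase OCR in HepG2 cells, read at 6-min intervals across a 72-min run, with test compound injected at 125 nM–100 uM final (7 points). Fitted both directions against DMSO; three biological replicates per concentration.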

[17] = CCTE_Simmons_MITO_max_resp_rate: CCTE's HepG2 Seahorse XF Respirometric Screening Assay at Maximal Respiratory State [uncoupled], Simmons Lab (AID 2284002); conditions: actives raise or lower the signal
Procedure, shortened: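 HepG2 oxygen consumption was read on a Seahorse XF96 after FCCP uncoupler injection, following test compound injection; 7 concentrations, 125 nM–100 uM final, three biological replicates. Bidirectional fitting against DMSO vehicle baseline.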

[18] = CCTE_Simmons_MITO_inhib_resp_rate: CCTE's HepG2 Seahorse XF Respirometric Screening Assay at Inhibited Respiratory State [full ETC block], Simmons Lab (AID 2284006); conditions: actives raise or lower the signal
Procedure, shortened: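 Test chemicals at seven final concentrations (125 nM–100 uM) in three biological replicates, with DMSO as vehicle. HepG2 oxygen consumption was then tracked on a Seahorse XF96 for 72 min through FCCP and rotenone/antimycin A phases, with the inhibited-phase rate as the endpoint.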

[19] = CCTE_Simmons_MITO_viability: CellTiter-Glo Viability Assessment for CCTE's HepG2 Seahorse XF Respirometric Screening Assay [post-hoc], Simmons Lab (AID 2284007; active = hit-call score of the fitted dose curve at least 0.9, where 1 is the maximum;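 also: cells exposed to chemical for 90 min before the ATP read; actives lower ATP signal relative to DMSO baseline meaning reduced viability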)
Procedure, shortened: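 Post-hoc viability check on the HepG2 respirometry plates: luciferase-based ATP signal measured once, after 90 min compound exposure spanning 125 nM–100 uM final. Activity was referenced to DMSO as baseline.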

[20] = CCTE_Harrill_HTTr_Apoptosis_MCF7: CCTE's 6-hour Apoptosis Assessment for the High-Throughput Transcriptomics (HTTr) Platform, in MCF-7 cells cultured in DMEM + 10% fetal bovine serum, Harrill Lab (AID 2284011)
Procedure, shortened: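 MCF-7 cells in DMEM + 10% fetal bovine serum were exposed to chemicals for 6 hours over an eight-point dilution series. Caspase-3/7 activation was imaged by high content imaging with CellEvent Caspase 3/7 Green; bidirectional fitting used DMSO as baseline.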

Measured: AC50

CO[C@@H]1[C@H](OC(=O)NC(=O)CCl)CC[C@]2(CO2)[C@H]1[C@@]1(C)O[C@@H]1CC=C(C)C
inactive: [1] | [2]

O=C(N[C@H](c1ccccc1)[C@@H]1CN2CCC1CC2)c1c(Cl)ccc(C(F)(F)F)c1Cl
active: [3] 1.55 µM | [4] 1.55 µM | [5] 1.68 µM
not listed: [1] | [15] | [16] | [17] | [18] | [19] | [20]
inactive: all other assays above

CCCCOC(=O)c1ccccc1C(=O)OCc1ccccc1
inactive: [2] | [15] | [6] | [14]
active: [3] 3.11 µM | [4] 3.11 µM | [5] 2.71 µM | [7] 5 µM | [8] 3.83 µM | [9] 6.09 µM | [10] 5 µM | [11] 2.58 µM | [12] 5 µM | [13] 5 µM

Cc1ccc(N)c(N)c1
active: [9] 20 µM
not listed: [1] | [15] | [16] | [17] | [18] | [19] | [20]
inactive: all other assays above

CCC[CH2][Sn]([Cl])([CH2]CCC)[CH2]CCC
inactive: [18] | [6] | [8] | [10] | [11] | [12] | [13]
active: [16] 4.86 µM | [17] 3.2 µM | [19] 11.9 µM | [3] 40.1 nM and 70.2 nM | [4] 40.3 nM and 70.2 nM | [2] 11.8 µM | [20] 10.9 µM | [5] 40 nM and 66.5 nM | [6] 0.347 µM | [7] 198 nM and 150 nM | [8] 0.382 µM | [9] 221 nM and 330 nM | [10] 7.27 µM | [12] 0.239 µM | [13] 0.992 µM | [14] 16.8 nM and 54 nM

O=C(Nc1ccccc1)c1ccccc1I
inactive: [1] | [2]

CCN(CC)CCO
not listed: [1] | [16] | [17] | [18] | [19]
inactive: all other assays above

C[N+](C)(C)CC1CO1 (stereo not given)
not listed: [15] | [16] | [17] | [18] | [19]
inactive: all other assays above

CC(C)(OOC(C)(C)c1ccccc1)c1ccccc1
not listed: [15] | [16] | [17] | [18] | [19]
inactive: all other assays above

CC(C)(O)c1cnn2c(-c3ccc(F)c(-c4c(F)cccc4C#N)c3)cnc2n1
active: [3] 0.713 µM | [4] 0.789 µM | [5] 1.18 µM | [9] 20 µM | [12] 3.97 µM | [13] 20 µM
not listed: [15] | [16] | [17] | [18] | [19]
inactive: all other assays above

N#CC(Br)Br
not listed: [1] | [15] | [16] | [17] | [18] | [19] | [20]
inactive: all other assays above

CCCCCCCCn1sccc1=O
active: [17] 52 µM | [19] 74.4 µM | [20] 45.9 µM | [6] 6.78 µM | [9] 8.26 µM | [11] 3.28 µM | [12] 7.57 µM | [13] 6.8 µM
not listed: [1] | [15]
inactive: all other assays above

CCNS(=O)(=O)C(F)(F)C(F)(F)C(F)(F)C(F)(F)C(F)(F)C(F)(F)C(F)(F)C(F)(F)F
inactive: [1] | [2] | [20]

O=[N+]([O-])C(Br)(CO)CO
active: [3] 33.6 µM | [4] 33.9 µM | [6] 30.4 µM | [7] 20 µM | [9] 30.2 µM | [13] 32 µM
inactive: [1] | [2] | [5] | [8] | [10] | [11] | [12] | [14]

O=[N+]([O-])c1ccc(Oc2ccc(Cl)cc2Cl)cc1
inactive: [2] | [20] | [5] | [6] | [7] | [10] | [11] | [14]
active: [3] 9.28 µM | [4] 9.76 µM | [8] 4.1 µM | [9] 10.6 µM | [12] 10.8 µM | [13] 20 µM

CCCCC(CC)COC(=O)c1ccc(C(=O)OCC(CC)CCCC)c(C(=O)OCC(CC)CCCC)c1 (stereo not given)
inactive: [1]

Source: PubChem BioAssay (EPA / NIEHS)
